{"source": "PubChem BioAssay (NCATS)", "note": "Several values for one entry are separate records, joined by “and”; a condition that tells them apart may be missing. Equal values may be shown once. Inconclusive results are not listed. Activity calls are given as the source filed them. The call rests on the fitted dose curve; in most records, active means well fitted cell-killing curve with a large enough effect; inconclusive means small, poorly fitted or top-dose-only effect, or effect the other way; inactive means no such curve, though single readings can be large or run the other way. On the % scale 0 is the no-effect control and ±100 the full control effect; potency means the concentration at half of the fitted maximal effect."}
{"assay": "qHTS assay to identify small molecule inhibitors of chordoma cells - UCH-1 (AID 1259355); further: nearly all actives have a fitted effect of over 55% in size", "conditions": "UCH-1 chordoma viability, CellTiter-Glo, 48 h, combination; series mostly up to 46.1 µM; activity, negative = inhibition: at the top concentration", "method_in_brief": "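Screening used approved and investigational drugs in 15-point titration against 800 seeded cells per well. A fixed combination of auranofin with camptothecin, doxorubicin, rubitecan and topotecan followed compound addition, and growth was scored by CellTiter-Glo after 48hr.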"}
{"smiles": "COC([CH2][Hg])CNC(=O)c1ccccc1OCC(=O)O", "note": "(stereo unspecified)", "activity, negative = inhibition": "-1.38% (inactive)"}
{"smiles": "ClCC1CO1", "note": "(stereo unspecified)", "activity, negative = inhibition": "1.61% [at 46.1 µM, with auranofin plus four topoisomerase inhibitors] (inactive)"}
{"smiles": "CN(C)[C@H](Cc1ccccc1)c1ccccc1", "activity, negative = inhibition": "0.891% (inactive)"}
{"smiles": "CCCCC[C@@H](O)C1C(=O)OC(C)[C@H](O)/C=C/C=C/C=C/C=C/C=C(\\C)C(O)C(O)C(O)C[C@H](O)C[C@H](O)C[C@H](O)C[C@H](O)C[C@@H]1O", "note": "(stereo partly specified)", "activity, negative = inhibition": "-2.09% (inactive)"}
{"smiles": "C[C@@H]([C@H](O)c1ccccc1)N(C)C", "activity, negative = inhibition": "-17.2% (inactive)"}
{"smiles": "CC(C)[C@@]1(NC(=O)[C@@H]2C[C@@H]3c4cccc5[nH]cc(c45)C[C@H]3N(C)C2)O[C@@]2(O)[C@@H]3CCCN3C(=O)[C@H](Cc3ccccc3)N2C1=O", "activity, negative = inhibition": "-25% (inactive)"}
{"smiles": "FC(F)OC(F)(F)C(F)Cl", "note": "(stereo unspecified)", "activity, negative = inhibition": "-14.3% (inactive)"}
{"smiles": "O=C1CN(O)C(c2ccccc2)=c2cc(Cl)ccc2=N1", "activity, negative = inhibition": "-3.44% (inactive)"}
{"smiles": "CN1[C@H]2CC[C@@H]1[C@@H](C(=O)O)[C@@H](OC(=O)c1ccccc1)C2", "activity, negative = inhibition": "-3.75% (inactive)"}
{"smiles": "Cc1cccc(C(C)c2cnc[nH]2)c1C", "note": "(stereo unspecified)", "activity, negative = inhibition": "-4.3% (inactive)"}
{"smiles": "C[C@]12CC[C@H]3[C@@H](CC[C@@]45O[C@@H]4C(O)=C(C#N)C[C@]35C)[C@@H]1CC[C@@H]2O", "activity, negative = inhibition": "-4.22% (inactive)"}
{"smiles": "[O]=[Cr](=[O])([OH])[O][Cr](=[O])(=[O])[OH]", "Potency": "2.24 µM (active) and 4.47 µM (active)"}
{"smiles": "C=CCN(C1=NCCN1)c1c(Cl)cccc1Cl", "activity, negative = inhibition": "6.89% (inactive)"}
{"smiles": "c1ccc2sc(SNC3CCCCC3)nc2c1", "activity, negative = inhibition": "-2.83% (inactive)"}
{"smiles": "Cn1sc(Cl)cc1=O", "activity, negative = inhibition": "-15% (inactive)"}
{"smiles": "C[CH2][Hg][S]c1ccccc1C(=O)O", "Potency": "3.16 µM (active)"}
